Bioassay records deposited in PubChem by Buhrlage Lab, Dana-Farber Cancer Institute and Novartis Institutes for BioMedical Research (Cambridge, Mass).
Hits are enriched below; roughly 6.8% of the tested compounds scored in any of these assays.
USP28 block: human USP28 deubiquitinase inhibition; Q96RU2; purified USP28, Ub-rhodamine cleavage fluorescence, 30 min; inhibition, % at 25 µM; 47,000 compounds, 3% hits; AID 1645857
USP8 block: inhibitors of human USP8 deubiquitinase; P40818; purified USP8, Ub-rhodamine cleavage fluorescence, 30 min; inhibition, % at 20 µM; 47,000 compounds, 4.2% hits; AID 1645853
USP10 inh: inhibitors of human USP10 deubiquitinase; Q14694; purified USP10, Ub-rhodamine fluorescence, 60 min; inhibition, % at 20 µM; 47,000 compounds, 1.1% hits
USP7 block: blocks human USP7 ubiquitin-rhodamine cleavage; Q93009; purified USP7, Ub-rhodamine cleavage fluorescence; inhibition, % at 20 µM; 47,000 compounds, 0.3% hits; AID 1645854
OTUD3 inh: human OTUD3 deubiquitinase inhibition | Q5T2D3 | purified OTUD3, Ub-rhodamine fluorescence, 2 h | inhibition, % at 25 µM | 47,000 compounds, 0.7% hits | AID 1645858
UCHL1 inh: blocks human UCHL1 ubiquitin-rhodamine cleavage. purified UCHL1, Ub-rhodamine cleavage fluorescence. 47,000 compounds, 0.2% hits. P09936. inhibition, % at 20 µM
A number is an active result; 0 = inactive. Cut-off read from the data, not from the text of the source: active = inhibition above about 30%; inactive = the rest.

SMILES | USP28 block | USP8 block | USP10 inh | USP7 block | OTUD3 inh | UCHL1 inh
CCOc1ccc(C2SCC(=O)Nc3c2c(=O)[nH]n3C2CCCC2)cc1 (configuration not stated) | 0 | 0 | 0 | 0 | 0 | 0
CCNC(=O)N1CCC2(CC1)C(=O)N(Cc1ccccc1)c1c(OC)cccc12 | 0 | 0 | 0 | 0 | 0 | 0
CC(C)=CCOC(C)(C)[C@H]1OC2CC[C@@]3(C)C(CCC4Cc5c([nH]c6ccccc56)[C@@]43C)C23OC3[C@@H]1O (some centres not stated) | 88.2 | 39.9 | 75.8 | 39.3 | 60.9 | 0
CS(=O)(=O)c1ccc(C(=O)N(Cc2ccco2)C2CCN(Cc3cccc(C#N)c3)CC2)cc1 | 0 | 0 | 0 | 0 | 0 | 0
CCOC(=O)c1c(C)n(C2CC2)c2ccc(OC)cc12 | 37 | 0 | 0 | 0 | 0 | 0
C[C@@H]1CC[C@@]2(OC1)O[C@H]1C[C@H]3[C@@H]4CC=C5C[C@@H](O[C@@H]6O[C@@H](CO)[C@@H](O[C@@H]7O[C@@H](C)[C@H](O[C@@H]8O[C@@H](C)[C@H](O)[C@H](O)[C@H]8O)[C@H](O)[C@H]7O)[C@H](O)[C@@H]6O[C@@H]6O[C@@H](C)[C@H](O)[C@H](O)[C@H]6O)CC[C@]5(C)[C@H]4CC[C@]3(C)[C@H]1[C@@H]2C | 38 | 0 | 0 | 0 | 0 | 0
COc1ccc(C2SCC(=O)Nc3c2c(C)nn3C2CCCCC2)cc1 (configuration not stated) | 0 | 0 | 0 | 0 | 0 | 0
O=C(c1cc(-c2ccncc2)n(-c2ccccc2)n1)N1CCC2(CC1)OCCO2 | 0 | 0 | 0 | 0 | 0 | 0
Cc1ccc(C)c(Cn2cccc(C(=O)Nc3ccccn3)c2=O)c1 | 34 | 0 | 0 | 0 | 0 | 0
N#Cc1ccc(NC(=O)COc2cccc3ccccc23)cc1Cl | 0 | 0 | 0 | 0 | 0 | 0
